# The full data set covers some 8,800 targets. This sample favours those with a hit. About 0.5% of all pairs of compound and target were hits. Values without a mark were called inactive.
# Key:
# Assay in all cases: log2 fold change, soluble protein after heating vs DMSO (PISA); higher = thermal stabilisation; K562 lysate, 10 uM; active = over 0.2 and 3.5 SD of the protein, either way, in both replicates (recomputed)
# alvocidib = compound: CN1CC[C@H](c2c(O)cc(O)c3c(=O)cc(-c4ccccc4Cl)oc23)[C@H](O)C1 [alvocidib]
# In short: (§1)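 Soluble protein was defined as the supernatant remaining after 21,000xg for 90 min, following pooling of heated aliquots and adjustment to 0.5% NP-40 at 4°C. Before that, crude K562 extract at 1 mg/mL protein in PBS pH 7.4 with 1 mM MgCl2 was treated with 10 μM compound for 30 min and heated for 3 min across 48°C-58°C. Quantification used TMTpro 16plex LC-MS/MS with channel sums equalised, and values are log-two fold changes in thermal stability relative to solvent controls from duplicates.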
# Tubastatin A = compound: CN1CCc2c(c3ccccc3n2Cc2ccc(C(=O)NO)cc2)C1 [Tubastatin A]
# In short: as §1
# [1] = compound: CNC(=O)C1=CC=CC=C1NC2=NC(=NC=C2Cl)NC3=C(C=C(C=C3)N4CCOCC4)OC
# In short: as §1
# defactinib = compound: CNC(=O)c1ccc(Nc2ncc(C(F)(F)F)c(NCc3nccnc3N(C)S(C)(=O)=O)n2)cc1 [defactinib]
# In short: as §1
# [2] = compound: CNc1nc(-c2ccc3c(N)n[nH]c3c2)cc(N2C[C@@H](C(=O)NC3CCCCC3)CC[C@H]2C)n1
# In short: as §1
# encorafenib = compound: COC(=O)N[C@@H](C)CNc1nccc(-c2cn(C(C)C)nc2-c2cc(Cl)cc(NS(C)(=O)=O)c2F)n1 [encorafenib]
# In short: as §1
# [3] = compound: COC(=O)[C@H](CCSC)NC(=O)C1=C(C=C(C=C1)NC[C@H](CS)N)C2=CC=CC=C2
# In short: as §1
# alisertib = compound: COc1cc(Nc2ncc3c(n2)-c2ccc(Cl)cc2C(c2c(F)cccc2OC)=NC3)ccc1C(=O)O [alisertib]
# In short: as §1
# [4] = compound: COc1cc2nc(-c3cc(F)ccc3O)nc(N[C@@H]3CNC[C@H]3C(C)(C)O)c2cc1OC
# In short: as §1
# gefitinib = compound: COc1cc2ncnc(Nc3ccc(F)c(Cl)c3)c2cc1OCCCN1CCOCC1 [gefitinib]
# In short: as §1
# Chain of UniProt Q9NP77 (Q9NP77 whole entry, looked up): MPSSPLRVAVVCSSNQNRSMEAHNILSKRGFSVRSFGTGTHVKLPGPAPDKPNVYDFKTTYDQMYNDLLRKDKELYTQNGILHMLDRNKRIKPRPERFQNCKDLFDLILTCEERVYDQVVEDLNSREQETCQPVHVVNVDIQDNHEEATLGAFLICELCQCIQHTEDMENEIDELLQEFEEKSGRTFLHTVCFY
# Chain of UniProt Q13242 (Q13242 whole entry, looked up): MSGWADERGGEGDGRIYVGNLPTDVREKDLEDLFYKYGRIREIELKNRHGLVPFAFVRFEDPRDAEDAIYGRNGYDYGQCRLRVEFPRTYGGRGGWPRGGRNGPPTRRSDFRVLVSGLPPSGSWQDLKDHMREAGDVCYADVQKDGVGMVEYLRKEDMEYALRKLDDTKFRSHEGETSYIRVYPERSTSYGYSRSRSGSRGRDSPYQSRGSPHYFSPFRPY
# Chain of UniProt P19623 (P19623 whole entry, looked up): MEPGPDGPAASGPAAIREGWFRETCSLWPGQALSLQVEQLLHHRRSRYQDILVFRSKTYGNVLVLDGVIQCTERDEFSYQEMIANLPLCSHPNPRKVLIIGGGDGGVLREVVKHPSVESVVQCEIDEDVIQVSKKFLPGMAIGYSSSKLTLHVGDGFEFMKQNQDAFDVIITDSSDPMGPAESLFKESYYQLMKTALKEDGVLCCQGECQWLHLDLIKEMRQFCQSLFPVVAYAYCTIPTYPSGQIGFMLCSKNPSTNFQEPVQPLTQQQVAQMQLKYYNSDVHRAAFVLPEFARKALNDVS
# Chain of UniProt Q96SB8 (Q96SB8 whole entry, looked up): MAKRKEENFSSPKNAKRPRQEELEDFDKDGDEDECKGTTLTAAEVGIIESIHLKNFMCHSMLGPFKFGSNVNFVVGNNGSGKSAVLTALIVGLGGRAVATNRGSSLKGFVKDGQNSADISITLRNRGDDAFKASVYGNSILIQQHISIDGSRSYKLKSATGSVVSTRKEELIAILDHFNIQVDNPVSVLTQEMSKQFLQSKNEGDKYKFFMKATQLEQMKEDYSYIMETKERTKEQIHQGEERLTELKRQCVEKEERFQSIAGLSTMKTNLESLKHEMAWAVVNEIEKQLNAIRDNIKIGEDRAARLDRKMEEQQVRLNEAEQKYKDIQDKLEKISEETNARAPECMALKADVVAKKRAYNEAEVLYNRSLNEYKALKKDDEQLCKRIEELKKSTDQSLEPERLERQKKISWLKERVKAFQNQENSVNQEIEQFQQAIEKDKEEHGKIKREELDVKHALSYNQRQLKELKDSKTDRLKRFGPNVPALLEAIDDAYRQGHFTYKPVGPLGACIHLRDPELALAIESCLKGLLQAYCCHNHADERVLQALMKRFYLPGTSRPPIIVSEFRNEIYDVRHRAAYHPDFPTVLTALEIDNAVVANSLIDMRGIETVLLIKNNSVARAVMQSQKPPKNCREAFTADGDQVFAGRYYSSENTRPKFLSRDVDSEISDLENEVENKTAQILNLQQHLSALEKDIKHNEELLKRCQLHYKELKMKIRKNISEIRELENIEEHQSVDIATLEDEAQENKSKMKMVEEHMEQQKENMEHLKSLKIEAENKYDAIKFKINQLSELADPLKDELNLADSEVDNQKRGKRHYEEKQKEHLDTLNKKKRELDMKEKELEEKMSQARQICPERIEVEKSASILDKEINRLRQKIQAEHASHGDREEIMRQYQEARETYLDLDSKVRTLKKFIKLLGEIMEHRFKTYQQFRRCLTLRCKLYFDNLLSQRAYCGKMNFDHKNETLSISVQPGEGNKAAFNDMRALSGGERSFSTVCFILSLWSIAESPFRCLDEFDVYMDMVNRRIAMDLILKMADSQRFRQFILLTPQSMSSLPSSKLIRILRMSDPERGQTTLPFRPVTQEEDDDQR
# Chain of UniProt Q9NYA1 (Q9NYA1 whole entry, looked up): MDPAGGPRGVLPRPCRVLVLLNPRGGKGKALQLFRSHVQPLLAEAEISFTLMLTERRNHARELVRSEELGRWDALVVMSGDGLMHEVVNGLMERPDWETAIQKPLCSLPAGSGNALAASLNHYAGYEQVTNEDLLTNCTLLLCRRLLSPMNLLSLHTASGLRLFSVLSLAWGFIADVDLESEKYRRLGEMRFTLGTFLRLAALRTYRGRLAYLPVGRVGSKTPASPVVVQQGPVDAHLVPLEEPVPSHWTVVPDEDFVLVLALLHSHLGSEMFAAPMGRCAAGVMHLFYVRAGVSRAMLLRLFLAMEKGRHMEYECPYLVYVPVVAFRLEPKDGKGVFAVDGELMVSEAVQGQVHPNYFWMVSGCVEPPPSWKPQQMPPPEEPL
# Chain of UniProt Q92844 (Q92844 whole entry, looked up): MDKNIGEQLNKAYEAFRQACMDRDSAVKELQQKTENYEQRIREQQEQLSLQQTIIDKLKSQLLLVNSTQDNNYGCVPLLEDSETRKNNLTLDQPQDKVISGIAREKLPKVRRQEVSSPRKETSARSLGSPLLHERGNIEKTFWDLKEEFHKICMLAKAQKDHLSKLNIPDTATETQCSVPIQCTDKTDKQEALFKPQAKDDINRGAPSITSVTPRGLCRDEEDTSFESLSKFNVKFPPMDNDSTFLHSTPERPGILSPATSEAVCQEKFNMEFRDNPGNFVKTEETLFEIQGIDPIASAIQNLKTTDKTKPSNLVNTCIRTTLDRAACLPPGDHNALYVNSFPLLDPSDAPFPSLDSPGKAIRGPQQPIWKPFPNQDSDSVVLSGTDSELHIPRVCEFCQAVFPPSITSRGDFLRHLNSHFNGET
# Chain of UniProt Q14849 (Q14849 whole entry, looked up): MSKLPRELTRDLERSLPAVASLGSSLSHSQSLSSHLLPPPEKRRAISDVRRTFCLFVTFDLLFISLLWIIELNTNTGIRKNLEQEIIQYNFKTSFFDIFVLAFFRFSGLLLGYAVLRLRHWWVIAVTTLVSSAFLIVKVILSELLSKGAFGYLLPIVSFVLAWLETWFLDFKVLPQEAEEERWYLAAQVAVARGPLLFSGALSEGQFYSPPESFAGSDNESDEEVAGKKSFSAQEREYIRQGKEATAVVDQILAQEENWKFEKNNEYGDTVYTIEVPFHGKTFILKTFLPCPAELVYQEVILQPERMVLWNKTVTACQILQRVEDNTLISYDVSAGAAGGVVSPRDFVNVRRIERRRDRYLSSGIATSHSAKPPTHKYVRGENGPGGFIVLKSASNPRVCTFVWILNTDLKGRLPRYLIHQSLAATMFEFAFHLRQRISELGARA
# Chain of UniProt P52630 (P52630 whole entry, looked up): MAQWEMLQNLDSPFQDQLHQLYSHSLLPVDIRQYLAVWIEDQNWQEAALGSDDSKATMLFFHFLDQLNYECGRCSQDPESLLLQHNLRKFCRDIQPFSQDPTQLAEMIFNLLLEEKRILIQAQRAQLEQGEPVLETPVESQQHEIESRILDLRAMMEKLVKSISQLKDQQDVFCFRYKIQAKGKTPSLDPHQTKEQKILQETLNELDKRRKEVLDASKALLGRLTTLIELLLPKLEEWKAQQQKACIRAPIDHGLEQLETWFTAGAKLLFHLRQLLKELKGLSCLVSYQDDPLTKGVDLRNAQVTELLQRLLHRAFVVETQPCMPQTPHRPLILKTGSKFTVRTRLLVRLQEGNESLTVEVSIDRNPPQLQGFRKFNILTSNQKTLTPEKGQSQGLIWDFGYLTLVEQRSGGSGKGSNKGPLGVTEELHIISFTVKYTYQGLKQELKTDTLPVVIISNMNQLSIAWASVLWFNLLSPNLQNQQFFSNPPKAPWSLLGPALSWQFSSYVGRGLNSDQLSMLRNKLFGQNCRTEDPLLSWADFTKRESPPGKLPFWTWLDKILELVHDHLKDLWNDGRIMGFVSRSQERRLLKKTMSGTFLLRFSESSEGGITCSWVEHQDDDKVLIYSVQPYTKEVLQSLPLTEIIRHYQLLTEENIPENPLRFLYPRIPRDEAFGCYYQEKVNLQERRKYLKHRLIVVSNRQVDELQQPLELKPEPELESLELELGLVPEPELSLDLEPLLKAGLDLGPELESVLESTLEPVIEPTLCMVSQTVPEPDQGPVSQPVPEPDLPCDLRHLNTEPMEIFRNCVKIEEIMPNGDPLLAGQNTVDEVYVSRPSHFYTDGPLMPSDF
# Chain of UniProt Q6KCM7 (Q6KCM7 whole entry, looked up): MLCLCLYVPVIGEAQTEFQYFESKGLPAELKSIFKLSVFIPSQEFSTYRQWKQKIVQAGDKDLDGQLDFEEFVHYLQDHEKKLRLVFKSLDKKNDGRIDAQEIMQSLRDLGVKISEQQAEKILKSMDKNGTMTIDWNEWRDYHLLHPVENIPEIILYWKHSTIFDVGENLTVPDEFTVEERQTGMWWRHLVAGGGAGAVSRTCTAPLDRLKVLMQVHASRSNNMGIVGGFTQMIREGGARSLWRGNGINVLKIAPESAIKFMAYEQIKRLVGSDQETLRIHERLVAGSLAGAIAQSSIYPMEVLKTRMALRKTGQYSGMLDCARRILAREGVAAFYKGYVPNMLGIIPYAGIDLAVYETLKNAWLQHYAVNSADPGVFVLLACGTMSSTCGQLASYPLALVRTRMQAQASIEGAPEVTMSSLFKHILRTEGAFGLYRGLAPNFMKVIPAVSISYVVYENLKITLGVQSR
# Chain of UniProt O00161 (O00161 whole entry, looked up): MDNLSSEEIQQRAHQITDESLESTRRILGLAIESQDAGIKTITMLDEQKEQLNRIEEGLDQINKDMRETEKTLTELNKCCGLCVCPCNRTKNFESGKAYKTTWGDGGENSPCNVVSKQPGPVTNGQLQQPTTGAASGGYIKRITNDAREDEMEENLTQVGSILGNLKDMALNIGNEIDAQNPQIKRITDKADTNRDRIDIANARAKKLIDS
Target,log2 fold change (alvocidib),log2 fold change (Tubastatin A),log2 fold change [1],log2 fold change (defactinib),log2 fold change [2],log2 fold change (encorafenib),log2 fold change [3],log2 fold change (alisertib),log2 fold change [4],log2 fold change (gefitinib)
SRM (UniProt P19623),0.008,-0.014,-0.014,-0.03,-0.03,-0.011,0.083,-0.03,0.016,0.011
STARD3 isoform 3 (UniProt Q14849),-0.037,0.079,0.004,-0.019,0.068,-0.029,0.055,-0.007,-0.059,0.081
SSU72 (UniProt Q9NP77),-0.127,-0.05,-0.035,-0.026,-0.032,-0.04,0.183,-0.016,-0.013,-0.004
SPHK1 isoform 2 (UniProt Q9NYA1),0.023,-0.114,0.046,0.076,-0.175,0.018,0.006,0.045,0.022,0.069
SLC25A25 isoform 3 (UniProt Q6KCM7),0.014,0.015,0.007,0.029,0.003,0.035,0.012,-0.011,0.025,0.037
SHC1 isoform 6 (UniProt P29353),0.186,0.035,0.001,-0.031,0.086,0.15,-0.078,-0.008,-0.014,-0.035
SLC38A1 (UniProt Q9H2H9),-0.111,0.022,-0.026,-0.016,-0.054,0.019,-0.045,-0.021,0.011,0.073
SLC40A1 (UniProt Q9NP59),0.002,0.145,-0.05,0.087,-0.029,0.013,-0.072,0.018,0.039,-0.01
STAT2 (UniProt P52630),0.02,-0.183,0.016,-0.03,-0.018,0.023,-0.014,0.006,0.004,-0.023
TANK (UniProt Q92844),0.066,-0.043,0.25,0.044,0.068,-0.006,-0.309 (active),-0.006,-0.024,-0.047
SHC1 (UniProt P29353),0.144,,,,,,,,,
SMAD9 (UniProt O15198),0.008,-0.075,0.089,-0.081,0.011,0.014,-0.014,0.052,0.047,-0.028
SRSF9 (UniProt Q13242),-0.021,-0.165,0.002,-0.054,-0.044,0,-0.084,-0.013,-0.017,-0.022
SNAP23 (UniProt O00161),0.035,0.015,-0.027,-0.002,-0.01,0,-0.033,-0.015,0.005,0.02
SMC6 (UniProt Q96SB8),-0.017,-0.087,0.049,-0.003,-0.004,-0.02,0.045,-0.018,-0.013,0.007

# Source: the supplement of paper PMC10849652
